Among all 10,000 compounds or so, about 20 (0.2%) were called active. No rule for the calls is given here. These entries were drawn from the full list.
Assay: enhancers of VCAM-1 display on endothelial cells, imaging, high-content imaging, pooled HUVEC, TNFa stimulus (AID 457)
Settings: TNFa-induced VCAM-1 immunofluorescence imaging; concentration not given here

augmentation, inactive:
CC(C)Oc1cc2oc(=O)c3c(c2cc1Cl)CCC3
O=C(CSc1nc2ccccc2s1)N1CCN(C(=O)c2ccco2)CC1
CCOc1ccccc1N1CCN(S(=O)(=O)c2cccc3nsnc23)CC1
Cn1c(=O)c2c(nc(NCc3ccccc3)n2CCCc2ccccc2)n(C)c1=O
CCOC(=O)c1[nH]c(CSc2nnc(-c3ccc(OC)cc3)o2)c(C(=O)OCC)c1C
O=C(Nc1cnn(C23CC4CC(CC(C4)C2)C3)c1)c1cnn2c(C(F)(F)F)cc(-c3ccco3)nc12
Cc1noc(C)c1CSc1ccccc1C(=O)N1CCN(c2ccccc2)CC1
CCn1cc(C2=NCC(C)O2)c2ccccc21 (stereo not given)
CCC(=O)N1CCc2cc(Br)cc(S(=O)(=O)C3(C(=O)OC)CC3)c21
COc1ccc(Cl)cc1NC(=O)CCN1CCN(c2ccccc2C)CC1
COC(=O)c1ccc2ncccc2c1
Cc1cccc(C2CC(c3ccccc3)Nc3nc(N)nn32)c1 (stereo not given)
O=C(NCCCN1CCCC1=O)c1cncc(Br)c1
Cc1ccccc1-c1noc(N)c1C#N
COc1ccccc1-c1nnc(SCC(=O)NC2CCCCC2)o1
O=C(CSc1nnnn1-c1ccccc1Cl)Nc1ccc2c(c1)OCCO2
O=C(CCNC(=O)c1ccc(Br)o1)NC1CCCC1
N#Cc1cnn(Cc2ccc(Cl)cc2)c1N
COc1ccc(N2CCN(C(=O)CSc3ccccc3)CC2)cc1
Cc1csc(NC(=O)c2cccc(S(=O)(=O)N3CCCCC3)c2)n1
COCc1[nH]nc2c1C(c1cc(OC)c(O)c(OC)c1)C(C#N)=C(N)O2 (stereo not given)
Cc1cc(NC(=O)CCC(=O)N(c2cccnc2)C(C(=O)NC2CCCC2)c2ccccc2F)no1 (stereo not given)
CN(C)c1ccc(CNn2cnnc2)cc1
O=C(NC1CC2CCC1C2)c1ccc(CN2CCOCC2)cc1 (stereo not given)
CCOc1ccc2nc(NC(=O)CSc3nc4ccccc4c(=O)n3Cc3ccco3)sc2c1
c1ccc(-n2ncc3c(N4CCCCC4)ncnc32)cc1
CCOc1ccccc1C(=O)NCC(=O)OCC(=O)N1C(C)CCCC1C (stereo not given)
Cc1nc2oc3c(NCc4ccccn4)ncnc3c2c2c1COC(C)(C)C2
O=C(c1ccc(NS(=O)(=O)c2cccs2)cc1)N1CCCCC1
COCCNC(=O)c1ccc2c(c1)nc(C)n2-c1cccc(F)c1
O=C(c1ccc(Cl)cc1)N(Cc1cccs1)C1CCS(=O)(=O)C1 (stereo not given)
CN(C(=O)c1c(Cl)nc2sccn12)C1CCCCC1
O=C(COC(=O)C1=COCCO1)Nc1ccccc1Oc1ccccc1
O=C(CN1C(=O)CSC1=O)Nc1ccc(N2CCOCC2)cc1
CCN(CC)CCN1C(=O)C(=O)/C(=C(/O)c2c(C)[nH]c(C(=O)OC)c2C)C1c1ccco1 (stereo not given)
CCNC(=O)N(C)c1nncnc1C(=O)NC
Cc1noc(C)c1S(=O)(=O)N1CCC(C(=O)N2CCN(Cc3ccc4c(c3)OCO4)CC2)CC1
O=C(CSc1nnc(-c2ccncc2)n1-c1ccc(F)cc1)NC(=O)NCc1ccco1
COc1ccc(S(=O)(=O)NC(CC(=O)NCc2ccco2)c2ccco2)cc1 (stereo not given)
COc1ccc2nc(NC(=O)C3CCCN(S(=O)(=O)c4cccc5nsnc45)C3)sc2c1 (stereo not given)
COC(=O)C(CCCCNC(=O)OCc1ccccc1)NC(=O)CN (stereo not given)
CCCCC(CC)Cn1c2nc3ccccc3nc2c2c(=N)oc(C)nc21 (stereo not given)
O=C(CCCN1C(=O)c2ccccc2C1=O)NCc1cccnc1
CCN(CC)S(=O)(=O)c1cccc(-c2nnc(SCC(N)=O)n2CCc2ccccc2)c1
CCc1c(C(=O)Nc2cc(C)ccc2OC)[nH]c(C)c1C(C)=O
COC(=O)c1ccc(-c2nn(C)c(=O)c3ccccc23)cc1
Cc1cc2ncn(S(=O)(=O)c3ccc(S(=O)(=O)N4CCOCC4)cc3)c2cc1C
Cc1ccccc1NC(=O)CN1CCC(NC(=O)Nc2ccccc2)CC1
O=C(Nc1ccc(O)cc1)C1CCCN1S(=O)(=O)c1ccc(F)cc1 (stereo not given)
O=c1c2ccccc2cnn1-c1nc2ccccc2s1
CCc1nnc(NC(=O)CSc2nc3ccccc3s2)s1
Cc1cccc(C(=O)N(C)c2nnc(-c3ccncc3)s2)c1
CCOC(=O)CC1(CC(=O)OCC)NC(=O)c2c(C)sc(C(=O)OCC)c2N1
CCSc1nc(-c2ccc(OC)cc2)ccc1C#N
COC(=O)c1ccccc1NC(=O)c1cc(-c2ccc(OC)c(OC)c2)on1
Cc1cccc(N(CC(=O)Nc2ccc(CC#N)cc2)S(C)(=O)=O)c1
COc1ccc(CN(C(=O)c2oc3ccccc3c2C)C2CCS(=O)(=O)C2)cc1 (stereo not given)
Cn1c(=O)c2ncn(CC(=O)NCCOc3ccc(C(C)(C)C)cc3)c2n(C)c1=O
CSc1nc2ccc(S(=O)(=O)N3CCOCC3)cc2s1
Cn1c(Cc2cccs2)nnc1SCC(=O)N1CCc2ccccc21
O=S(=O)(c1cccc(S(=O)(=O)N2CCC(N3CCCCC3)CC2)c1)N1CCOCC1
Cc1ccccc1CS(=O)(=O)Cc1ccc(C(=O)NCCCN2CCOCC2)o1
COc1cccc(-c2noc(CCC(=O)NC3CCCCC3)n2)c1
CCOC(=O)CSC1=Nc2ccccc2C2=NC(CC(=O)NCc3ccc(OC)cc3)C(=O)N12 (stereo not given)
Cc1cc(NC(=O)C23CCC(C)(c4nc5cc(Cl)c(Cl)cc5nc42)C3(C)C)no1 (stereo not given)
Cc1ccc(/C(O)=C2\C(=O)C(=O)N(CCCN(C)C)C2c2ccccn2)cc1 (stereo not given)
O=C(OCc1ccc2c(c1)OCO2)c1ccc(S(=O)(=O)N2CCCCC2)cc1
CCN(CC)S(=O)(=O)c1ccc(S(=O)(=O)N(Cc2ccccn2)Cc2ccco2)cc1
O=C(COc1ccc(S(=O)(=O)NC2CCCCC2)cc1)NCc1ccccn1
CCCCOc1ccc(N(CC(=O)NC2CCCC2)C(=O)CCC(=O)Nc2ccccn2)cc1
